Many of the other results were omitted from the sample, so hits are more common in it than they were.
IDE exosite FP: displaces the probe from the exo-site of human IDE; AID 1259349; purified IDE, FL-6b probe fluorescence polarization; active compounds read low; actives 6.3% (n = 17,000); P14735; z-score at 20 µM;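 active = z-score of -3 or lower, meaning strong loss of probe binding signal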;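 also: His-tagged human IDE residues 42-1019 made in E. coli with 30 nM FL-6b probe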
Target sequence (P14735 42-1019 limits assumed): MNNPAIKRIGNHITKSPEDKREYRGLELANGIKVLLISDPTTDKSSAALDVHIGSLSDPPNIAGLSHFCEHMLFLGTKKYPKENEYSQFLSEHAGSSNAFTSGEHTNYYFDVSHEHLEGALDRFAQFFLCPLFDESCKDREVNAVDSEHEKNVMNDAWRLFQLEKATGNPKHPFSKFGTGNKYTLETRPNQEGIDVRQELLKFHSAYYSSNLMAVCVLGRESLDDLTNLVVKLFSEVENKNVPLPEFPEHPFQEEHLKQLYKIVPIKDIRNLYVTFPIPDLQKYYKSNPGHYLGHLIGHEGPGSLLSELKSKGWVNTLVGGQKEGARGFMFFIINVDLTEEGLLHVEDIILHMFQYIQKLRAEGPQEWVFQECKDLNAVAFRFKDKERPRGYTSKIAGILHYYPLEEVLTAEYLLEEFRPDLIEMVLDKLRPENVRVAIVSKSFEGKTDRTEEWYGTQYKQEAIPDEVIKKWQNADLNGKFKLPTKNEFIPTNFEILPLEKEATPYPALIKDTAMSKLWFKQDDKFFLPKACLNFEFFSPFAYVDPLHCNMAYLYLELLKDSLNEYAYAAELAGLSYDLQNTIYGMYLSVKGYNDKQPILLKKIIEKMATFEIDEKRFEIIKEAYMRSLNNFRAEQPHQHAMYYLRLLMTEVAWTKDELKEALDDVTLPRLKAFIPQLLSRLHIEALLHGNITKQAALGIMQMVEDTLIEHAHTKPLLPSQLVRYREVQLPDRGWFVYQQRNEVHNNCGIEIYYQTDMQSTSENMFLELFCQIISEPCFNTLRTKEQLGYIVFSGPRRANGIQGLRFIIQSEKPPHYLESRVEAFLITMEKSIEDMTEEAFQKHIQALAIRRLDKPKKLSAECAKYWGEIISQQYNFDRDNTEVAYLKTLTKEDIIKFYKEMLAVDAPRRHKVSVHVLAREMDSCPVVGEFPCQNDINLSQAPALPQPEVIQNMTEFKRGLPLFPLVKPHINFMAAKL
* marks the source's active call; other numbers are inactive results; ! = not active in a repeat.

SMILES	IDE exosite FP
COc1ccc(C#Cc2ccc([C@H]3[C@H]4CN(C(=O)Nc5ccccc5)CCCCN4[C@H]3CO)cc2)cc1	1.31
CN(C)C(=O)c1cccc(-c2ccccc2[C@@H]2[C@@H](C#N)N(C(=O)C3CCC3)[C@@H]2CO)c1	3.7
CN1CCCCN2[C@H](C1)[C@H](c1ccc(C#CC3(O)CCCC3)cc1)[C@@H]2CO	2.78
CS(=O)(=O)N1CCCCN2[C@H](C1)[C@H](c1ccc(-c3cccc(C#N)c3)cc1)[C@@H]2CO	1.36
CN(C)CC#Cc1ccc([C@@H]2[C@@H](CO)N3C(=O)CN(C(=O)Cc4cccnc4)C[C@H]23)cc1	1.76
COc1ccccc1NC(=O)N1CCCCN2[C@H](C1)[C@@H](c1ccc(-c3ccc(C)cc3)cc1)[C@@H]2CO	3
Cc1cccc(-c2ccc([C@@H]3[C@@H](CO)N4CCCCN(C(=O)NC(C)C)C[C@H]34)cc2)c1	-7.25*
CC(=O)N1[C@H](CO)[C@H](c2ccccc2)[C@H]1CN(CC1CCC1)C(=O)CN(C)C	0.749
CCC(=O)N(C)C[C@@H]1[C@H](c2ccc(-c3ccccc3F)cc2)[C@H](CO)N1C(C)=O	1.35
COc1ccc(C#Cc2ccc([C@H]3[C@@H](CO)N4CCCCN(C)C[C@H]34)cc2)cc1	2
O=C(Nc1cccc(F)c1)N1CC(=O)N2[C@@H](CO)[C@@H](c3ccc(-c4ccc(F)cc4)cc3)[C@@H]2C1	0.589
OC[C@H]1[C@@H](c2ccc(-c3cncnc3)cc2)[C@@H]2CN(CC3CCOCC3)CCCCN12	3.74
COc1ccccc1NC(=O)N1C[C@@H](C)[C@H](OC)CN(C)C(=O)c2ccc(NC(=O)c3cc(C)on3)cc2OC[C@H]1C	0.0193
CCN(C[C@@H]1[C@@H](c2ccc(-c3ccccc3)cc2)[C@@H](CO)N1CC1CC1)C(C)=O	4.94
COCC(=O)N(C)C[C@H]1[C@H](c2ccccc2)[C@@H](CO)N1C(=O)Cc1ccncc1	2.03
COC(=O)C[C@@H]1C[C@H]2c3cc(NC(=O)c4ccc5c(c4)OCO5)ccc3O[C@H]2[C@@H](CO)O1	-0.271
O=C(c1ccncc1)N1CC(=O)N2[C@@H](CO)[C@H](c3ccc(-c4cccnc4)cc3)[C@@H]2C1	1.17
O=C(c1ccncc1)N1CC(=O)N2[C@@H](CO)[C@@H](c3ccc(-c4ccccc4)cc3)[C@@H]2C1	3.28
COc1ccccc1S(=O)(=O)N1C[C@@H]2N[C@H](C1)C2c1ccc(-c2ccccc2C)cc1 (stereo not given in full)	-7.95*!
O=C(CC1CC1)N1CC[C@H]2[C@H](CO)Nc3ccc(-c4ccc(F)cc4)cc3[C@H]21	2.13
CCS(=O)(=O)NC[C@@H]1[C@@H](c2ccccc2)[C@@H](CO)N1CC1CCCCC1	3.38
O=C(Nc1ccc(F)cc1)N1CC(=O)N2[C@H](CO)[C@@H](c3ccc(C#Cc4ccccc4)cc3)[C@H]2C1	1.41
CN1C(=O)c2cc(NC(=O)c3ccc(F)c(F)c3)ccc2OC[C@H]2O[C@H](CC(=O)N3CCCCC3)CC[C@H]21	-0.947
Cc1noc(C)c1NC(=O)N1C[C@@H](O)COC[C@H]2O[C@@H](CC(=O)N[C@@H]3CCN(Cc4ccccc4)C3)CC[C@@H]21	0.00602
COCC(=O)N1CCC2(CC1)CN(S(C)(=O)=O)[C@@H](CO)c1[nH]c3cc(OC)ccc3c12	-0.00836
SMILES	IDE exosite FP
COc1cccc(-c2ccc([C@@H]3[C@H](CO)N4CCCCN(S(=O)(=O)c5cccs5)C[C@@H]34)cc2)c1	-6.05*
COc1ccc2c3c(n(C)c2c1)[C@H](CO)N(C(=O)CN1CCOCC1)CC31CCN(C(=O)Nc2cccc(F)c2)CC1	0.137
Cc1ccc(-c2ccc([C@@H]3[C@@H](CO)N4CCCCN(C(=O)c5ccc(F)cc5)C[C@@H]34)cc2)cc1	1.84
CCN(C[C@@H]1[C@@H](c2ccccc2)[C@H](CO)N1Cc1cccnc1)C(C)=O	0.838
CCCNC(=O)N1CCC2(CC1)CN(Cc1cccc(OC)c1)[C@H](CO)c1[nH]c3cc(OC)ccc3c12	-4.64*
O=C(c1ccc(F)cc1)N1CC(=O)N2[C@H](CO)[C@@H](c3ccc(/C=C/c4ccccc4)cc3)[C@@H]2C1	0.703
O=C(C[C@@H]1C[C@@H]2c3cc(NC(=O)Nc4ccccc4)ccc3O[C@@H]2[C@@H](CO)O1)NCc1ccccc1	0.874
CCCNC(=O)C[C@H]1CC[C@@H]2[C@H](COC[C@H](O)CN2C(=O)Nc2ccc(Cl)c(Cl)c2)O1	-0.531
CS(=O)(=O)N1CC(=O)N2[C@@H](CO)[C@H](c3ccc(C#Cc4cccc(F)c4)cc3)[C@@H]2C1	-2.9
CCCNC(=O)N1[C@H](CNC(=O)c2ccccc2)[C@@H](c2ccccc2)[C@@H]1CO	2.2
CNC[C@H]1OCCCC[C@@H](C)Oc2ccc(N)cc2C(=O)N([C@H](C)CO)C[C@H]1C	0.278
O=S(=O)(c1cccc(F)c1)N1CC[C@@H]2[C@H]1c1cc(C#Cc3ccccc3F)ccc1N[C@@H]2CO	2.5
COCC(=O)N1CC(=O)N2[C@@H](CO)[C@H](c3ccc(C#CC4CCCC4)cc3)[C@@H]2C1	2.37
CCC(=O)N(C)C[C@@H]1[C@@H](c2ccc(-c3ccccc3F)cc2)[C@H](CO)N1C(C)=O	1.83
COCC(=O)Nc1ccc2c(c1)C(=O)N(C)[C@H]1CC[C@@H](CC(=O)NCCCN(C)C)O[C@H]1CO2	-1.24
O=C(Nc1ccc(F)cc1)N1CC(=O)N2[C@H](C1)[C@@H](c1ccc(-c3cccc(F)c3)cc1)[C@@H]2CO	-1.76
CCCC#Cc1ccc([C@H]2[C@@H](CO)N3C(=O)CN(C(=O)Cc4cccnc4)C[C@@H]23)cc1	-0.657
OC[C@@H]1[C@H](c2ccc(C#Cc3ccccc3F)cc2)[C@H]2CN(Cc3cncnc3)CCCCN12	-9.68*
COc1ccc(C#Cc2ccc([C@H]3[C@@H](CO)N4CCCCN(C(=O)Nc5ccccc5)C[C@@H]34)cc2)cc1	0.819
Cc1noc(C)c1S(=O)(=O)Nc1ccc2c(c1)CC(=O)N([C@@H](C)CO)C[C@@H](C)[C@H](CN(C)Cc1ccc(Oc3ccccc3)cc1)O2	-2.48
OC[C@H]1[C@H](c2ccc(-c3ccc(F)cc3)cc2)[C@@H]2CN(Cc3ccncc3)CCCCN12	2.86
C[C@@H](O)C#Cc1ccc([C@H]2[C@H](CO)N3CCCCN(C(=O)c4cccc(F)c4)C[C@@H]23)cc1	-0.0617
CC=Cc1ccc2n(c1=O)C[C@@H]1[C@@H](CO)[C@H](C(=O)Nc3ccc(-c4ccccc4)cc3)[C@H]2N1C(=O)CC (mixture of isomers)	0.365
COc1cccc(NC(=O)N2[C@@H]3CNC[C@H]2C3c2ccc(-c3cccc(OC)c3)cc2)c1 (stereo not given in full)	-7.29*!
COc1cccc(C#Cc2ccc([C@H]3[C@H](CO)N4C(=O)CN(C(=O)c5ccncc5)C[C@@H]34)cc2)c1	-8.36*
SMILES	IDE exosite FP
CCC(=O)N1CC(=O)N2[C@H](CO)[C@H](c3ccc(-c4ccccc4F)cc3)[C@H]2C1	-7.42*
COc1cccc(-c2ccc([C@H]3[C@H](CO)N4CCCCN(C(=O)NC(C)C)C[C@@H]34)cc2)c1	-12.4*
COc1ccc(-c2ccc([C@H]3[C@@H](CO)N4CCCCN(CC5CCOCC5)C[C@H]34)cc2)cc1	-0.348
COc1ccc(NC(=O)N[C@H]2CC[C@@H](CCNC(=O)CN3CCOCC3)O[C@H]2CO)cc1	1.36
Cc1cccc(-c2ccc([C@@H]3[C@H]4CN(S(=O)(=O)c5cn(C)cn5)CCCCN4[C@H]3CO)cc2)c1	-6.09*
CC(C)C#Cc1ccc([C@H]2[C@@H](CO)N3C(=O)CN(C(=O)c4ccccn4)C[C@H]23)cc1	0.18
CN(C)C(=O)c1ccc(-c2ccccc2[C@H]2[C@H](C#N)N(C(=O)C3CCC3)[C@H]2CO)cc1	3.14

Screening results from PubChem BioAssay.
